Screening results deposited in PubChem by National Center for Advancing Translational Sciences (NCATS).
Most compounds without a hit are left out; they make up all but 19% or so of the library.
TDP1 cell CPT – growth inhibition of DT40 Tdp1-/-;hTDP1 cells with camptothecin (screen for TDP1 inhibitors); chicken DT40 Tdp1-/-;hTDP1 cells + 20 nM CPT, ATP luminescence, 48 h; Potency, µM (titrated, usually from 46.2 µM), for inactives: at the highest dose activity change, negative = growth inhibition, actives largely listed as inhibitors; 12% of 420,000 active; further: potency means the concentration at half of the fitted maximal effect; nearly all actives have a fitted effect of over 55% in size
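Chicken DT40 Tdp1-/- cells stably complemented with human TDP1 were seeded at 400 cells/well in medium containing 20 nM camptothecin, exposed to pin-transferred compounds, and grown at 37 °C for at least 48 hr. Viability was read as ATP luminescence.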
IL-1B inflam inh – blocks inflammasome-driven IL-1 beta release; activity change, % at 57.5 µM; THP-1 LPS/ATP IL-1B secretion, AlphaLISA, 16 h; stronger effect = lower value; AID 743279; 4.7% of 360,000 active; in the data active means activity change below about -50%; inconclusive means mostly about -30% to -49%
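THP-1 cells pretreated 1 hr with compounds (up to 57.5 uM final), then stimulated with LPS (250 ng/mL final) plus ATP (1.25 mM final); secreted IL-1B measured by AlphaLISA after 16 hr, decreased signal indicating inhibition.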
HT1080NT lethal – kills 2HG-producing HT-1080-NT fibrosarcoma cells; HT-1080-NT fibrosarcoma viability, CellTiter-Glo ATP luminescence, 48 h; Potency, µM (series often up to 46.1 µM), inactives show at the highest dose activity, negative = less viability, actives largely listed as cytotoxic; 1.6% of 360,000 active;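 further: NT is the 2HG producing partner of a matched IDH1 knockdown line; potency means the concentration at half of the fitted maximal effect; 0% = DMSO-treated cells and -100% = media-only wells without cells; nearly all actives have a fitted effect of over 55% in size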
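Read-out is CellTiter-Glo luminescence after 10 minutes at room temperature, following 48 hours' compound treatment of HT-1080-NT cells (750 cells/well, RPMI, 5% FBS, 37 degrees C).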
HT1080 IDH1KD tx – kills HT-1080 cells with IDH1 knockdown | Potency, µM (top dose mostly 46.1 µM), for the others: top-dose activity, negative = toxicity, usual class: cytotoxic | HT-1080 IDH1 knockdown viability, ATP luminescence, 48 h | 2% of 360,000 active | AID 686971;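 further: potency means the concentration at half of the fitted maximal effect; 0% = DMSO wells and -100% = cell-free medium wells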
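Using the IDH1-knockdown HT-1080 line run in the same batch and compound series as the NT line, viability after 48 h at 37 °C was determined by CellTiter-Glo luminescence and expressed as % activity.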
TDP1 cell noCPT – qHTS for Inhibitors of human tyrosyl-DNA phosphodiesterase 1 (TDP1): qHTS in cells in absence of CPT. DT40 Tdp1-/- hTDP1 cells, no CPT, ATP luminescence, 48 h. Potency, µM (doses to about 46.2 µM), without a hit: at the highest dose activity change, negative = growth inhibition, most hits filed as inhibitors. 15% of 420,000 active; further: potency means the concentration at half of the fitted maximal effect; nearly all actives have a fitted effect of over 55% in size
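No-CPT arm: Tdp1-/-;hTDP1 DT40 cells (400/well) plus compounds, incubated ≥48 hr at 37 °C. Readout CellTiter-Glo luminescence.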
Numbers without * were called inactive; ? = inconclusive; nt = not tested or not shown; [ ] = remark or other dose. Unless noted, the call rests on the fitted dose curve; in most records, active means well fitted curve in the direction sought with a large enough effect; inconclusive means small, poorly fitted or top-dose-only effect, or another doubt; inactive means no such curve, though single readings can be large; an effect the other way counts as inactive or inconclusive. Unless noted, on the % scale 0 is the no-effect control and ±100 the full control effect.

SMILES | TDP1 cell CPT | IL-1B inflam inh | HT1080NT lethal | HT1080 IDH1KD tx | TDP1 cell noCPT
CCCC[n+]1c2ccccc2cc2ccccc21 | 2.3µM* | -101* | 23µM* | ? | 2.1µM*
c1ccc(CNCc2ccc3c(c2)OCO3)nc1 | -15% | -10 | 3% | 14% | -22%
COc1cc(Cl)c(C)cc1NC(=O)CSc1cc(=O)n(C)c2cc(Cl)ccc12 | 1% | nt | nt | nt | -19%
Cc1ccc(-c2cnc(NC(=O)c3cccc(Br)c3)s2)c(C)c1 | ? | -58* | -8% | -4% | ?
NC(=O)N1c2ccccc2C=Cc2ccccc21 | ? | 31 | ? | -9% | ?
CCN1CCN(C(=O)Cn2cnc3sc(C)c(S(=O)(=O)N4CCN(c5ncccn5)CC4)c3c2=O)CC1 | 3% | 3 | 0% | 7% | 1%
CC(Nc1nc(N2CCN(S(C)(=O)=O)CC2)nc2ccccc12)c1ccccc1 (stereo unspecified) | ? | -7 | -23% | -4% | ?
O=C(CSc1nccn1Cc1ccccc1)Nc1nc2ccccc2s1 | ? | nt | nt | nt | -7%
CCCN(CCC)C(=O)C1CCCN(c2ncnc3onc(-c4ccc(F)cc4)c23)C1 (stereo unspecified) | 5.2µM* | nt | nt | nt | 16µM*
CCn1c(NCCO)nc2c(c1=O)C(C)(CC)Cc1ccccc1-2 (stereo unspecified) | ? | 4 | ? | -29% | 16µM*
CCn1c(-c2cccnc2Cl)nc2cc(Cl)c(Cl)cc21 | 18µM* | 5 | ? | ? | ?
COc1ccc(N2CCN(C(=O)c3cc(S(=O)(=O)N4CCC(C)CC4)cn3C)CC2)cc1 | 23µM* | nt | nt | nt | 21µM*
Cc1ccc(C(NC(=O)C2CCCCC2)c2c(O)ccc3ccccc23)cc1 (stereo unspecified) | 16µM* | -11 | -23% | ? | 21µM*
CC(C)(C)OC(=O)N1CCC[C@H]1c1nnc(SCc2ccccc2F)o1 | ? | -7 | 0% | 2% | ?
Cc1c(OC(C)C(=O)NCc2ccncc2)ccc2c3c(c(=O)oc12)CCCC3 (stereo unspecified) | 21µM* | ? | -1% | -15% | ?
O=C(/C=C/c1ccc([N+](=O)[O-])cc1)Nc1cccc(S(=O)(=O)NC2=NCCCCC2)c1 | 15µM* | ? | 0% | -8% | 15µM*
COc1cccc(CC(=O)OCC(=O)NNC(=O)c2ccc(Br)cc2)c1 | 5% | 10 | 9%[9.24 µM] | -1% | 17%
O=C(c1cc(Cl)cc(Cl)c1)N1CCC2CC1c1cc(N3CCCCC3)ccc12 (stereo unspecified) | ? | 0 | -2% | 4% | 21µM*
Cc1ccc(Cl)cc1S(=O)(=O)N1CCC(C(=O)NC2CCN(Cc3ccccc3)CC2)CC1 | ? | 21 | -15% | -29% | 15µM*
Cc1ccc2c(c1)Sc1c(ccc3ccccc13)N2 | ? | 14 | -3% | -21% | ?
O=C(c1ccccn1)N1N=C2/C(=C/c3ccc(F)cc3)CCCC2C1c1ccc(F)cc1 (stereo unspecified) | ? | -55* | -20% | -26% | ?
COc1cccc(-c2nc(NCc3ccco3)c3ccccc3n2)c1O | -19% | -9 | ? | ? | -18%
Cc1ccc(Cl)cc1-n1ncc2c(N3CCN(Cc4ccccc4)CC3)ncnc21 | 2.6µM* | nt | nt | nt | 2.3µM*
CCC(C)Oc1ccc(/C=C/c2[nH]c(=O)[nH]c(=O)c2[N+](=O)[O-])cc1OC (stereo unspecified) | 55% | -102* | -25% | ? | 32%
CCCc1cnc2c(c1SCC(=O)Nc1ccccc1F)c(=O)n(C)c(=O)n2C | ? | nt | nt | nt | 23µM*
SMILES | TDP1 cell CPT | IL-1B inflam inh | HT1080NT lethal | HT1080 IDH1KD tx | TDP1 cell noCPT
Cc1ccc(-n2c(SCC(=O)N3CCCc4ccccc43)nnc2-c2cccnc2)c(C)c1 | ? | 20 | 6% | 0% | 23µM*
COc1ccc(C2=NN(C(C#N)c3ccc(OC)cc3)C(c3ccccc3)C2)cc1 (stereo unspecified) | ? | 19 | -1% | -10% | ?
Oc1ccc(/C=N/Nc2ncc(Br)cn2)c(O)c1 | 7.3µM* | 83 | -22% | ? | 7.3µM*
CCc1ccc(NC(=O)N(Cc2cccnc2)Cc2ccco2)cc1 | -18% | -16 | 11% | -14% | -14%
Cc1ccc(-c2c[n+](CC(=O)OCc3ccccc3)c3n2CCC3)cc1 | -17% | 7 | 23% | 17% | -27%
COc1ccc(NC(=O)C[C@H]2C(=O)N(c3ccc(OC)cc3)C[C@@H]2C)cc1 | -28% | 26 | 9% | 4% | ?
CC(NC(=O)c1ccc(N2Cc3ccccc3Oc3ncccc32)s1)c1ccccc1 (stereo unspecified) | -21% | nt | nt | nt | ?
Cc1cc(C)c(NC(=O)C2CC(=O)N(C3CCCC3)C2)c(C)c1 (stereo unspecified) | -13% | 4 | 0% | 8% | 11%
CC(C)Cn1c(N)c(C(=O)CSc2nncs2)c(=O)n(C)c1=O | ? | 11 | 0%[9.24 µM] | 5% | ?
CCOc1ccc(N(CC(=O)NN=C2CCCC2)S(C)(=O)=O)cc1 | 4% | 6 | 13% | 17% | 0%
O=C(N1CCN(c2ccccc2F)CC1)C1(c2cccs2)CCOCC1 | ? | -16 | -18% | 14% | 18µM*
CC1(C)CC(=O)C=C(c2cccc(Cl)c2O)C1 | -21% | -7 | 9% | 10% | -5%
O=[N+]([O-])c1ncn(Cc2c(Cl)cccc2Cl)n1 | 18µM* | 41 | -2% | -1% | ?
Cc1cc(C)c(C)c(S(=O)(=O)NC2CCN(Cc3ccccc3)CC2)c1C | ? | -73* | ? | 16µM* | ?
CCC(=O)C1=C(c2ccc(F)cc2)N(C(=O)CC)n2cnnc2S1 | 18µM* | nt | nt | nt | 13µM*
CC(O)[C@H]1CNC(=O)C(=O)N1CCc1cccc(F)c1 (stereo partly specified) | -5% | 27 | 18% | 10% | 0%
CC(NCCCSc1ccccc1)C(O)c1ccc(O)cc1 (stereo unspecified) | ? | -18 | -4% | -27% | ?
COc1ccc(NC(=O)C2(C)CCN2Cc2ccc(OC(F)(F)F)cc2)cc1OC (stereo unspecified) | 23µM* | -3 | 4% | -21% | ?
CN(C)S(=O)(=O)N1CCCC(C(=O)c2ccc(C(F)(F)F)cc2)C1 (stereo unspecified) | -20% | -8 | -7% | -6% | ?
